Measured values published in the supplement of paper PMC3334620.
The full ranking holds about 33,000 sequences; the median of “E-score (-0.5 to 0.5)” is about -0.043, and the highest 2% start at about 0.37. This excerpt belongs to a sample that is enriched for the highest values.

target: T1, Upc2 (UniProt Q12151); test: PBM E-score (8-mer binding enrichment) (E-score (-0.5 to 0.5)); higher = stronger / more preferred TF binding; conditions: protein concentration: 200 nM; construct: GST-full length
T1 sequence: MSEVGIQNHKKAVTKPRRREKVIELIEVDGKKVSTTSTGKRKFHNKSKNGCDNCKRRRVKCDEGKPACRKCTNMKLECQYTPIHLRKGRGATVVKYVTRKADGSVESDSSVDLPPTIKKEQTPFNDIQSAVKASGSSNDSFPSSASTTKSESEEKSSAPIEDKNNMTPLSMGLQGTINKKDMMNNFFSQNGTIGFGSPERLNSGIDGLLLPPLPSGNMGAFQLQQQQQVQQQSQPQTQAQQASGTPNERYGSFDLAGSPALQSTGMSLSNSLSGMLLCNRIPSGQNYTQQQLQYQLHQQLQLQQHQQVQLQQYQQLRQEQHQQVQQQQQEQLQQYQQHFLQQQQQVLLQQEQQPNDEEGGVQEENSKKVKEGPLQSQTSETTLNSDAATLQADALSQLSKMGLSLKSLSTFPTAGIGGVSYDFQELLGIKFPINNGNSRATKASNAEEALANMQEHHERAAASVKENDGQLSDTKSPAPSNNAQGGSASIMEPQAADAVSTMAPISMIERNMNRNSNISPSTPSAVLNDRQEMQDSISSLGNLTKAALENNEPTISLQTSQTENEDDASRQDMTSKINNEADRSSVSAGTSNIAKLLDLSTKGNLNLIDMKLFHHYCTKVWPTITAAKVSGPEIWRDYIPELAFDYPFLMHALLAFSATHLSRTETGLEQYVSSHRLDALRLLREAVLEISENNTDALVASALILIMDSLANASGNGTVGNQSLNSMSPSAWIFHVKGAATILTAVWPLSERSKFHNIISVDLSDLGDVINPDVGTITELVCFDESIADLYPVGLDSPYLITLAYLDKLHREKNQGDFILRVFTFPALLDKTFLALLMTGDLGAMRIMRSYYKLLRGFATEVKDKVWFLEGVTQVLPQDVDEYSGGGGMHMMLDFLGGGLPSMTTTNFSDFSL
Description: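 Universal 'all 10-mer' protein binding microarrays (Agilent AMADID 015681) probed with GST-tagged S. cerevisiae TFs (full-length or DBD) made by in vitro transcription/translation (PURExpress), about 100-200 nM. Bound TF was detected with fluorescent anti-GST. Each ungapped 8-mer (which stands for itself and its reverse complement) is scored by the PBM enrichment score (E-score), a modified Wilcoxon-Mann-Whitney statistic from -0.5 to +0.5, computed with the Universal PBM Analysis Suite. Scale: above 0.35 generally sequence-specific binding.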

Sequence | PBM E-score
CCGTAAAA | 0.374
ATAGATCC | -0.0535
ATGAACGA | 0.459
GGCTCGGA | 0.0556
GTCGCATA | 0.375
GAATCGCA | -0.0934
TATCGCGA | 0.182
ACGTTTTG | -0.0436
CGAAGCAC | -0.0203
CGCGTACG | 0.4
GCCGTAGC | 0.0955
AGCCAACA | -0.098
CAGATGGC | -0.0004
TCGAACGA | 0.368
CGTTCAGA | 0.372
CGTTTAGC | 0.48
CCGATGGA | 0.109
CCTCTGTA | 0.0279
AGTCGAGC | -0.152
CACATACA | -0.107
AGTATAGC | 0.128
AATGAGTC | -0.0524
CCTCTCAG | -0.352
CGCACTAC | -0.0438
ACTTATTC | -0.0293

Sequence | PBM E-score
CCTCATAG | -0.226
ACGACGCT | 0.361
ATAAAAAG | 0.0686
GTACGAAA | 0.442
CAGCCTCA | -0.0411
CACGAAAA | 0.134
CTGTTTAC | 0.142
CATACGTC | 0.215
GCATACGC | 0.296
CAAATAGA | -0.0516
ATCATACA | 0.0941
CTATAAGA | 0.247
CGATTCGA | 0.0594
AGTTTAGC | 0.00286
CATGAGTC | -0.0488
CAATACGA | 0.419
CGTAACCA | 0.223
AGCGTTAC | 0.0438
TAAACGCA | 0.399
CACCGTAC | 0.401
CCGAACCA | -0.127
CTCGCTTA | 0.423
GCATACGA | 0.47
CATCGTCA | -0.163
AAGATCGT | 0.371

Sequence | PBM E-score
CGCGTTTC | 0.0838
GGATCTTA | 0.146
GGTTTAAC | 0.138
ACTGCAGG | -0.156
GCTACTCC | -0.242
CGTATGGC | 0.413
ACGTACCA | 0.255
CAACGAGA | 0.314
ATCGATTG | 0.0896
CCATTTCA | -0.241
AACGAGTA | 0.437
GGTTTGGA | -0.0119
CGGGTACA | 0.114
CGGATTTA | 0.0862
CGCCACCC | -0.0595
AGCCGTAA | 0.279
CCCCGTAA | 0.308
GAGTAGGC | -0.18
ATGGTCTG | -0.129
ACCGACCG | 0.13
CTAGGTCA | -0.214
AAGCCCAC | -0.0729
AACGAACA | 0.426
GACGAGGA | -0.00176
ATTTCGTC | 0.0429

Sequence | PBM E-score
CTTCGTGC | -0.0549
ACACGGTG | -0.0718
CGCGTTCC | 0.223
CTGCGACC | -0.164
CGGTCGGA | -0.0376
GGCACCAA | -0.0665
AGAGCCCG | -0.0194
ACTATCAG | -0.196
AAAAGCTG | 0.0411
GATTGTGA | -0.112
AGCGTTTA | 0.363
CACGAACG | 0.343
CGAACGCG | 0.185
CATTTACC | -0.152
CCACGAAA | -0.0902
TTACTCAA | 0.0201
GTATAGCA | 0.377
GTATCGTA | 0.423
AGGTTCAA | -0.0255
AATCGTTG | 0.142
ACACGAAG | 0.211
AGGTTACG | 0.221
CGTATACC | 0.472
CACGAAGA | 0.0935
CGGTACAA | 0.222

Sequence | PBM E-score
CCTTCGTA | 0.441
AACAGGTC | 0.056
AGACGGTG | -0.109
TCCGGGAA | -0.0708
ATACGGAC | 0.394
TCCCTCGA | -0.0965
AATCGTGC | 0.229
AGCTTGAT | -0.129
ACACCAGC | -0.111
ACAGTACC | -0.176
AAAGTGTT | 0.0836
AATACTAG | 0.00488
TCCGAACA | -0.0096
AGTATACG | 0.455
TGTCGTAA | 0.433
AATTCGTC | 0.0116
AAAAAACA | -0.00292
TAATTGGA | -0.00998
AAGCCAGA | -0.2
AGAATAGC | -0.229
CAGATACC | -0.184
CCGTTAAA | 0.33
CCGCTGGA | -0.0874
TATACGGA | 0.47
GCGTTTAA | 0.4

Sequence | PBM E-score
ACGACCGC | 0.359
ATTTCAGG | -0.0274
GGTTACTA | -0.0998
AAAATAGG | -0.0506
TACGAAAA | 0.411
CTCTCGTC | 0.0223
AAACCGTC | -0.0199
ACGTTCCC | 0.0935
ACAGATGC | -0.00973
CCGTTCCC | 0.385
ACCGAACG | 0.269
CTTAACCA | -0.0796
GTCGAGTA | 0.0357
AAGAGTCA | -0.11
ATTTGCAA | 0.0573
ATCCGAGG | 0.18
ATTTACGA | 0.45
ACAGGTAA | -0.0299
ATATATAA | 0.141
ATAATTGC | -0.037
CCCGTTTA | 0.456
GACCCACA | 0.0499
ATAGGGAT | -0.0755
CAGAGAGC | -0.203
ATGTCTTG | -0.0852

Sequence | PBM E-score
AATTATGC | 0.0912
AGTTGGCA | 0.0278
GGTACACA | -0.235
CGTACAGA | 0.41
AGGTATAA | 0.198
TATACGCA | 0.449
GACAACCC | 0.0735
ATACGGCA | 0.422
AAACGACG | 0.476
CCTGTACC | -0.0294
CGTGCATA | -0.0557
AGGACTTG | -0.287
GTCGTTAA | 0.465
ACCCTGGC | -0.206
ACTGTACT | 0.0214
CTACGCTA | -0.04
AGTACCGC | 0.1
TGCGACAA | 0.141
AATCGTCT | 0.0582
GATACAAA | 0.106
ATAGTATG | 0.0124
GTCCGAGA | 0.205
AGCTGCAT | -0.108
